Test results published in the supplement of paper PMC9446081.
The whole screen tested about 39,000 compounds, of which about 220 (0.56%) showed activity. The sample holds actives, similar compounds and a random draw of the others, so the mix is not that of the screen. A number with no mark means an inactive call.

Tested on: Escherichia coli K-12 BW25113
Assay: relative growth (OD600 normalised to plate interquartile mean) (fraction); higher = less growth inhibition, active = 0.2 or less
Details: 50 µM; LB; incubation time: overnight (16-24 h)
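Note: Wild-type cells incubated without shaking, value is the mean of two biological replicates.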

SMILES	relative growth
Cc1ccc(S(=O)(=O)N[C@H]2CC[C@H](CC(=O)N3CCC(Cc4ccccc4)CC3)O[C@H]2CO)cc1	1.02
CC(C)NC(=N)NC(=N)Nc1ccc(Cl)cc1.Cl	0.965
CC1=C(C(=O)O)N2C(=O)[C@@H](NC(=O)[C@H](N)C3=CCC=CC3)[C@H]2SC1	1.03
NC[C@H]1O[C@H](O[C@H]2[C@@H](O[C@@H]3O[C@H](CO)[C@@H](O)[C@H]3O)[C@@H](O)[C@H](N)C[C@@H]2N)[C@H](N)[C@@H](O)[C@@H]1O	0.981
CC=CC1=C(C(=O)O)N2C(=O)C(NC(=O)C(N)c3ccc(O)cc3)C2SC1 (configuration not stated)	1.08
CCOC(=O)CCn1cc(F)c(=O)[nH]c1=O	0.986
CC1=C(C(=O)O)N2C(=O)C(NC(=O)C(N)c3ccc(O)cc3)C2SC1 (configuration not stated)	0.986
CC1=C(C(=O)O)N2C(=O)[C@@H](NC(=O)[C@@H](N)c3ccccc3)[C@H]2SC1	0.998
COC1(NC(=O)C2SC(=C(C(N)=O)C(=O)O)S2)C(=O)N2C(C(=O)O)=C(CSc3nnnn3C)CSC21 (configuration not stated)	0.0448 (active)
O=C(C[C@H]1C[C@H]2c3cc(NS(=O)(=O)c4ccc(F)cc4)ccc3O[C@H]2[C@H](CO)O1)NC1CCCC1	0.974
CN1CCN(C(=O)C[C@H]2CC[C@@H]3[C@H](COC[C@H](O)CN3CC3CCCC3)O2)CC1	1
COCCNC(=O)C[C@H]1C[C@H]2c3cc(NS(C)(=O)=O)ccc3O[C@H]2[C@H](CO)O1	1.01
CC(C)NC(=O)N(C)C[C@@H]1Oc2c(NC(=O)C3CCOCC3)cccc2C(=O)N([C@@H](C)CO)C[C@H]1C	0.977
C[C@@H]1CCCCO[C@@H](CN(C)C(=O)C2CCCCC2)[C@H](C)CN([C@@H](C)CO)C(=O)c2cc(NS(=O)(=O)c3ccccc3)ccc2O1	1.02
CC(C)NC(=O)N(C)C[C@@H]1Oc2c(NS(=O)(=O)c3ccc(Cl)cc3)cccc2C(=O)N([C@@H](C)CO)C[C@@H]1C	1.09
O=C(C[C@H]1C[C@H]2c3cc(NS(=O)(=O)c4ccc(F)cc4)ccc3O[C@H]2[C@H](CO)O1)NCc1ccccn1	0.998
Cc1noc(C)c1S(=O)(=O)Nc1ccc2c(c1)C(=O)N([C@H](C)CO)C[C@@H](C)[C@@H](CN(C)S(=O)(=O)c1cccs1)O2	0.998
C[C@@H]1CN([C@H](C)CO)S(=O)(=O)c2ccc(-c3cncnc3)cc2O[C@H]1CN(C)C(=O)Cc1cccnc1	0.98
Cc1noc(C)c1S(=O)(=O)Nc1ccc2c(c1)C(=O)N([C@H](C)CO)C[C@@H](C)[C@H](CN(C)C(=O)NC1CCCCC1)O2	1.01
C[C@@H]1CCCCO[C@H](CN(C)S(=O)(=O)c2ccc(F)cc2)[C@H](C)CN([C@@H](C)CO)C(=O)c2cc(NC(=O)Nc3ccc4c(c3)OCO4)ccc2O1	1
Cc1cc(-c2ccccc2)nc(-c2ccccc2)c1C	0.937
C[C@H](CO)N1C[C@H](C)[C@H](CN(C)C(=O)Nc2ccc(C(F)(F)F)cc2)Oc2ccc(NS(=O)(=O)c3ccc(F)cc3)cc2C1=O	0.994
C[C@H](CO)N1C[C@H](C)[C@H](CN(C)C(=O)Nc2ccc(F)cc2)OCCCC[C@H](C)Oc2ccc(NC(=O)C3CCOCC3)cc2C1=O	0.981

SMILES	relative growth
CC[C@@H](C)[C@H]1O[C@@]2(CC[C@@H]1C)C[C@H]1C[C@@H](CC=C(C)[C@@H](O[C@H]3C[C@@H](OC)[C@@H](O[C@H]4C[C@@H](OC)[C@@H](O)[C@@H](C)O4)[C@@H](C)O3)[C@@H](C)C=CC=C3CO[C@H]4[C@@H](O)C(C)=C[C@@H](C(=O)O1)[C@]34O)O2.CO[C@H]1C[C@@H](O[C@@H]2[C@@H](OC)C[C@@H](O[C@@H]3C(C)=CC[C@@H]4C[C@@H](C[C@@]5(CC[C@@H](C)[C@H](C(C)C)O5)O4)OC(=O)[C@@H]4C=C(C)[C@H](O)[C@@H]5OCC(=CC=C[C@@H]3C)[C@@]45O)O[C@@H]2C)O[C@@H](C)[C@@H]1O	1
CCC(CC)c1ccc(O)cc1	0.994
Cn1sccc1=O	0.0369 (active)
Cc1ccc(S[C@]2(C(=O)NCCN3CCOCC3)CC(=O)N(C(C)C)[C@@H]2c2ccc(CO)cc2)cc1	1
C/C(=C\C(=O)OCCCCCCCCC(=O)O)C[C@@H]1OC[C@H](C[C@@H]2O[C@H]2[C@@H](C)[C@H](C)O)[C@@H](O)[C@H]1O	0.166 (active)
C[C@@H]1CN([C@@H](C)CO)C(=O)Cc2cc(NC(=O)Nc3ccc(C(F)(F)F)cc3)ccc2O[C@@H]1CN(C)Cc1ccc(C(=O)Nc2ccccc2N)cc1	1
COc1ccc2c3c(n(c2c1)C)[C@@H](CO)N(C[C@]13CN(C1)C(=O)CN1CCOCC1)C(=O)Nc1ccc(cc1)F	0.977
COC(=O)N/N=C/c1ccc([N+](=O)[O-])o1	0.0393 (active)
Cc1cn([C@@H]2C[C@@H](O)[C@H](CO)O2)c(=O)[nH]c1=O	0.991
COCCOC(=O)N1C(=O)[C@@]2(c3cc(C#CCCO)ccc31)[C@H](C(=O)Nc1nc3ccccc3s1)[C@H]1C(=O)O[C@H](c3ccccc3)[C@H](c3ccccc3)N1[C@@H]2c1ccc(O)cc1	1.02
CON=C(C(=O)NC1C(=O)N2C(C(=O)O)=C(CSC(=O)c3ccco3)CSC12)c1csc(N)n1.Cl (configuration not stated)	0.0447 (active)
O=C(N/N=C/c1ccc(CO)o1)c1ccccn1	1
Cc1noc(C)c1NC(=O)N(C)C[C@H]1OCCCC[C@@H](C)Oc2ccc(NS(=O)(=O)c3ccccc3)cc2C(=O)N([C@@H](C)CO)C[C@H]1C	1.01
COc1ccc(CN(C)C[C@@H]2Oc3c(NC(=O)c4cc(C)nn4C)cccc3C(=O)N([C@@H](C)CO)C[C@H]2C)cc1	0.957
CO[C@@H]1CN(C)C(=O)c2cc(NC(=O)c3ccccc3)ccc2OC[C@@H](C)N(C(=O)CN(C)C)C[C@@H]1C	0.926
C[C@H](CO)N1C[C@H](C)[C@H](CN(C)S(=O)(=O)c2ccccc2)Oc2ccc(NC(=O)C3CC3)cc2CC1=O	1
COc1ccc(C(=O)O)c(O)c1OC	1.03
CCCCCCCCCCCCCCCC(=O)OCC(NC(=O)C(Cl)Cl)C(O)c1ccc([N+](=O)[O-])cc1 (configuration not stated)	0.559
Cc1noc(C)c1NC(=O)Nc1cccc2c1O[C@@H](CN(C)Cc1ccc(-c3ccccc3)cc1)[C@H](C)CN([C@@H](C)CO)C2=O	1.01
O=C1CN(N=Cc2ccc(-c3ccc([N+](=O)[O-])cc3)o2)C(=O)[N-]1.[Na+]	1.06
Cc1noc(C)c1NC(=O)N(C)C[C@@H]1Oc2c(NC(=O)Nc3ccc(C(F)(F)F)cc3)cccc2C(=O)N([C@@H](C)CO)C[C@@H]1C	0.943
CN1CCN(c2c(F)cc3c(=O)c(C(=O)O)cn4c3c2SCC4)CC1	0.0436 (active)
CO[C@@]12[C@H](COC(N)=O)C3=C(C(=O)C(C)=C(N)C3=O)N1C[C@@H]1N[C@@H]12	1.01

SMILES	relative growth
CCC1OC(=O)C(C)C(OC2CC(C)(OC)C(O)C(C)O2)C(C)C(OC2OC(C)CC(N(C)C)C2O)C(C)(O)CC(C)CN(C)C(C)C(O)C1(C)O (configuration not stated)	0.0435 (active)
CC(C)CC#Cc1cnc2c(c1)C(=O)N([C@@H](C)CO)C[C@@H](C)[C@@H](CN(C)C(=O)CCN1CCCCC1)O2	0.965
COC1C=COC2(C)Oc3c(C)c(O)c4c(O)c(c(C=NN5CCN(C)CC5)c(O)c4c3C2=O)NC(=O)C(C)=CC=CC(C)C(O)C(C)C(O)C(C)C(OC(C)=O)C1C (configuration not stated)	0.0777 (active)
COc1ccc(C2=C(N)C(=O)NC2=O)cc1OC	0.93
CC[C@@H](C)CCCCC(=O)N[C@@H](CCN)C(=O)N[C@H](C(=O)N[C@@H](CCN)C(=O)N[C@H]1CCNC(=O)[C@H]([C@@H](C)O)NC(=O)[C@H](CCN)NC(=O)[C@H](CCN)NC(=O)[C@H](CC(C)C)NC(=O)[C@@H](Cc2ccccc2)NC(=O)[C@@H](CCN)NC1=O)[C@@H](C)O	0.0424 (active)
Cc1ccc(S(=O)(=O)N(C)C[C@H]2OCCCC[C@H](C)Oc3ccc(NC(=O)Nc4ccccc4)cc3C(=O)N([C@H](C)CO)C[C@@H]2C)cc1	1.07
CCCN1C[C@@H](C)[C@H](OC)CN(C)C(=O)c2ccc(NS(=O)(=O)c3cn(C)cn3)cc2OC[C@@H]1C	1
CS(=O)(=O)N(CCC#N)Cc1ccco1	1
Nc1nc(/C(=C/CC(=O)O)C(=O)N[C@@H]2C(=O)N3C(C(=O)O)=CCS[C@H]23)cs1	1.01
C[C@@H]1CN([C@@H](C)CO)C(=O)c2cccc(NC(=O)c3ccc(-c4nccs4)cc3)c2O[C@H]1CN(C)C(=O)Nc1cccc2ccccc12	0.886
C[C@@H]1CN([C@@H](C)CO)S(=O)(=O)c2ccc(Br)cc2O[C@@H]1CN(C)S(=O)(=O)c1ccc(F)cc1	1.04
C[C@@H]1CCCCO[C@@H](CN(C)C(=O)Nc2ccc3c(c2)OCO3)[C@@H](C)CN([C@H](C)CO)C(=O)c2cc(NC(=O)Nc3ccc4c(c3)OCO4)ccc2O1	1.02
COc1c(N2CCNC(C)C2)c(F)cc2c(=O)c(C(=O)O)cn(C3CC3)c12 (configuration not stated)	0.0431 (active)
O=c1[nH]c(=O)n([C@H]2C[C@H](O)[C@@H](CO)O2)cc1F	0.0339 (active)
CS(=O)(=O)c1cc(F)ccc1N	0.965
COc1ccc(S(=O)(=O)Nc2cccc3c2O[C@@H](CN(C)S(=O)(=O)c2ccc(OC)cc2)[C@H](C)CN([C@@H](C)CO)C3=O)cc1	1.01
CN1CCC[C@H]1CO	0.919
Cc1ccc(S(=O)(=O)N(C)C[C@@H]2Oc3ccc(NS(=O)(=O)c4cccs4)cc3CC(=O)N([C@H](C)CO)C[C@H]2C)cc1	1
C[C@H](CO)N1C[C@H](C)[C@H](CN(C)C(=O)Nc2ccc3c(c2)OCO3)OCCCC[C@H](C)Oc2ccc(NC(=O)Cc3ccccc3)cc2C1=O	0.991
C[C@H](CO)N1C[C@H](C)[C@H](CN(C)S(=O)(=O)c2ccc(Cl)cc2)Oc2ccc(NC(=O)CCCN(C)C)cc2C1=O	0.989
Nc1nc(C(=CCC(=O)O)C(=O)NC2C(=O)N3C(C(=O)O)=CCSC23)cs1 (configuration not stated)	0.0485 (active)
